A short description of assay [1]: Drug repurposing screens with cells derived from glioblastoma tumor samples (AID 1345199). Also: nearly all actives have a fitted effect of over 40% in size. Particulars: GBM patient neurospheres viability, ATP luminescence, 48 h. Put shortly: (§1)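 Four patient lines of CD133+ GBM neurospheres were screened at several concentrations; hits were retested in those lines plus three slower-growing GBM lines, using 48-hour treatment and ATP-based viability.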

Assay [2] deals with astro (control astrocytes). The description is as above. To be noted: viability, ATP luminescence, 48 h; series mostly up to 45.9 µM. A digest of the protocol: as §1
[3] abbreviates: at 45.9 µM (top of the series), tumour line B.
[4] abbreviates: at 45.9 µM (top of the series), tumour line D.
Where [5] appears, read: at 46 µM (top of the series), tumour line A.
Setting [6] is: at 46.1 µM (top of the series), tumour line C.

Records with an inconclusive call do not appear. A number with no mark means an inactive call. Active and inactive are the calls of the source. Calls follow the shape of the dose curve; as a rule, active = well fitted inhibition curve with a large enough effect; inconclusive = small, poorly fitted or top-dose-only effect; inactive = flat fitted curve, though single readings scatter.

This note sets out measurements from PubChem BioAssay (NCATS).
% is scaled to controls: 0 for no effect and ±100 for the full control effect; potency is read from the fitted curve at half-maximal effect.

As for `NC[C@@H]1O[C@H](O[C@H]2[C@@H](O)[C@H](O[C@@H]3[C@@H](O)[C@H](N)C[C@H](N)[C@H]3O[C@H]3O[C@H](CO)[C@@H](O)[C@H](O)[C@H]3N)O[C@@H]2CO)[C@H](N)[C@@H](O)[C@@H]1O`, the activity, negative = cell killing in assay [1] (setting [3]) is -4.51%; in assay [1] (setting [4]), -15.7%; in assay [1] (setting [5]), -10.6%; in assay [1] (setting [6]), -32.1%. For the same compound, in assay [2], the Potency entry is “inactive”.
For the compound `CN[C@@H]1[C@@H](O[C@H]2O[C@H](CO)[C@@H](N)[C@H](O)[C@H]2O)O[C@H]2C[C@@H](N)[C@@H](O[C@H]3[C@H](O)[C@@H](O)[C@H](N)C[C@@H]3N)O[C@@H]2[C@@H]1O`, the activity, negative = cell killing in assay [1] (at 20 µM (top of the series), tumour line C) was -7.39%; in assay [1] (at 21.2 µM (top of the series), tumour line B), 0.663%; in assay [1] (at 21.2 µM (top of the series), tumour line D), 2.67%; in assay [1] (at 21.3 µM (top of the series), tumour line A), -16.4%. For the same compound, in assay [2], the Potency result is “inactive”.
As for `O=C1C2CC3CC1CC(O)(C3)C2`, the activity, negative = cell killing was 0.0639% in assay [1] (setting [3]), -11.1% in assay [1] (setting [4]), -19.7% in assay [1] (setting [5]) and -14.8% in assay [1] (setting [6]). Further, in assay [2], the Potency entry is “inactive”.
Consider `CC(=O)OCC1=C(C(=O)O)N2C(=O)[C@@H](NC(=O)Cc3ccccc3)[C@H]2SC1`, for which the activity, negative = cell killing in assay [1] (setting [3]) is -6.43%; in assay [1] (setting [4]), -15.2%; in assay [1] (setting [5]), -28.6%; in assay [1] (setting [6]) it was -24%. Moreover, the Potency entry in assay [2] was “inactive”.
For the compound `COc1cc2c(cc1OC)[C@@H](c1ccccc1)CN(C)CC2`, the activity, negative = cell killing in assay [1] (setting [3]) was -22%; in assay [1] (setting [4]), -9.13%; in assay [1] (setting [6]), -17.9%. The Potency in assay [1] (tumour line A) was 20 µM (active). The Potency result in assay [2] was “inactive”.
For `CC(=O)Nc1c(I)c(C(=O)O)c(I)c(N(C)C(C)=O)c1I`, the activity, negative = cell killing in assay [1] (setting [3]) was 6.39%; in assay [1] (setting [4]) it was 5.92%; in assay [1] (setting [5]), -22.3%; in assay [1] (setting [6]) it was 7.24%. In addition, the Potency result in assay [2] was “inactive”.
